Assay outcomes: PubChem, National Center for Advancing Translational Sciences (NCATS)
HCV inh: qHTS Assay for Inhibitors of Hepatitis C Virus (HCV) | 3.4% of 340,000 active | Potency, µM (highest dose often 41.8 µM), most hits filed as inhibitors | Huh7.5.1 HCVcc-Cre infection, luciferase reporter, 44 h
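Seed cells (1,000/well) for 4 h; treat with compound and infect with HCVcc-Cre, moi about 0.5. Incubate 44 h, then detect luciferase activity.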
Pf growth 96h: Primary qHTS for delayed death inhibitors of the malarial parasite plastid, 96 hour incubation; AID 504834, 2011; P. falciparum luciferase reporter growth, 96 h; Potency, µM (titrated, usually from 28.7 µM), hits mostly inhibitors; 6.9% of 320,000 active
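Erythrocytes infected with luciferase-expressing P. falciparum were dispensed at 2% hematocrit and 0.05% parasitemia (final), then incubated with compounds 96 hours at 37 C in 5% CO2. Luminescence after detection reagent addition reported growth.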
AMA1-RON2 inh: qHTS for Inhibitors of AMA1-RON; Towards Development of Antimalarial Drug Lead: Primary Screen. Plasmodium falciparum AMA1 (3D7) - RON2 peptide interaction. AlphaScreen AMA1-biotinylated RON2 peptide binding. Potency, µM (doses to about 58.2 µM), actives largely listed as inhibitors. 0.2% of 360,000 active. AID 720542, 2013; note: nearly all actives have a fitted effect of over 45% in size
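AMA1 (3D7) with his tag at 25 nM final met compounds first, then biotinylated RON2 peptide at 25 nM; detection used donor plus acceptor beads, 10 µg/mL apiece, read by AlphaScreen after 30 min at room temperature.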
Pf growth 48h: Primary qHTS for delayed death inhibitors of the malarial parasite plastid, 48 hour incubation; P. falciparum luciferase growth in erythrocytes, 48 h; Potency, µM (top dose mostly 28.7 µM), actives largely listed as inhibitors; 5.9% of 310,000 active; AID 504832, 2011
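Cell-based growth assay: transgenic P. falciparum expressing firefly luciferase, cultured in red cells within RPMI 1640 containing 0.5% w/v Albumax, 24 mM bicarbonate and gentamycin. A drop in luciferase activity indicates inhibition.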
SARS PLpro yeast: qHTS of Yeast-based Assay for SARS-CoV PLP; S. cerevisiae expressing SARS-CoV PLpro, growth rescue; 0.19% of 330,000 active; AID 485353, 2010; Potency, µM (titrated, usually from 32.9 µM), actives largely listed as activators; calls by dose curve; note: nearly all actives have a fitted effect of over 55% in size
NS1 inh: qHTS Assay for Inhibitors of Influenza NS1 Protein Function; Potency, µM (titrated, usually from 46.1 µM); 0.4% of 270,000 active; AID 2326, 2010; calls by dose curve; note: actives are rising curves; nearly all actives have a fitted effect of over 50% in size
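A cell-based growth assay was used: compounds that relieve NS1-induced slow growth of budding yeast raise OD600. Assay medium was yeast nitrogen base with ammonium sulphate and -URA supplement, pH 6.0, with 2% galactose.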
Hits are given with their value; 0 = inactive; ? = inconclusive; - = no result shown; [ ] = remark or other dose. Sampled rows, rich in hits. Any-hit rate of the full collection: about 12%. Unless noted, calls come from the whole dose curve; as a rule, active = well fitted curve in the direction sought with a large enough effect; inconclusive = small, poorly fitted or top-dose-only effect, or another doubt; inactive = no such curve, though single readings can be large; an effect the other way counts as inactive or inconclusive.

SMILES	HCV inh	Pf growth 96h	AMA1-RON2 inh	Pf growth 48h	SARS PLpro yeast	NS1 inh
COc1ccc(/C=N/Nc2nnc(C)n2N)cc1OC(C)=O	0	0	0	-	0	0
CC(C)(C)n1nnnc1C(c1cccs1)N(Cc1cccnc1)Cc1ccco1 (stereo not drawn)	0	7.4µM	0	10µM	0	0
Cc1ccc(C)c(NC(=O)c2cc(-c3cc(C)c(C)cc3O)n[nH]2)c1	?	?	0	6.6µM	0	0
O=C(C[n+]1ccc(C(=O)NCc2ccccc2)cc1)c1ccc(Cl)cc1	0	0	0	?	0	0
CC1(C)O[C@@H]2C[C@H]3[C@@H]4CCC5=CC(=O)C=C[C@]5(C)[C@@]4(F)[C@@H](O)C[C@]3(C)[C@]2(C(=O)CO)O1	0[8.37 µM]	?	0	?	0	0
CC(=O)Nc1ccc(NC2=C/C(=N/S(=O)(=O)c3cccs3)c3ccccc3C2=O)cc1	?	0	0	0.15µM	0	-
CC(=O)Nc1cccc(NC(=O)CCNC(=O)c2ccc(Cl)cc2)c1	0	0	0	?	0	0
COc1ccc(NC(=S)N2CCC(N(C)CC3CCCO3)CC2)cc1Cl (stereo not drawn)	0	6.6µM	0	0	0	0
COC(=O)C1=C(c2ccc(OC(F)(F)F)cc2)C[C@@H]2CC[C@H]1N2C(=O)NCCOc1ccccc1Cl	?	?	0	10µM	0	-
COc1ccc(N2CCN(CC(=O)Nc3nc(C)cs3)CC2)cc1	0	0	?	0	0	0
CSC(=S)N/N=C(\C)c1ccccc1	0	?	0	?	0	-
CCCC(=O)NC(=S)Nc1ccc(N2CCOCC2)c(Cl)c1	0	12µM	0	?	0	0
Nc1nc(CN2CCN(Cc3ccccc3)CC2)nc(N2CCCc3ccccc32)n1	0	0	0	?	0	0
Cc1ccc(S(=O)(=O)NC(C)(C)CN2CCC(Cc3ccccc3)CC2)cc1	?	0	0	?	0	0
COc1ccc(C[C@H]2CN3C(=NC[C@@H]3Cc3ccccc3)N2C[C@H](C)NC(=O)CCC2CCCCC2)cc1	-	2.62µM	-	1.65µM	0	0
COc1cccc(CNC(=O)Cn2ccc3cc(S(=O)(=O)N4CCCCCC4)ccc32)c1	13µM	0	0	0	0	0
COc1ccccc1N1CCN(Cc2cc3c(cc2O)OCO3)CC1	0	0	0	15µM	0	0
COC(=O)C1CCN(C(=O)C2CCCCC2)CC1	5.01µM	?	0	0	0	?
COc1cc2c(cc1NC(=O)c1cccc(S(=O)(=O)N(C)C)c1)oc1ccccc12	1.4µM	0	0	0	0	0
COC(=O)[C@]1(CC(C)C)N[C@H](c2ccc(-c3ccc(Cl)c(Cl)c3)cc2)[C@@H]2C(=O)N(C)C(=O)[C@@H]21	0	4.7µM	0	7.4µM	0	-
O=C(Nc1ccc(F)c(Cl)c1)Nn1cnnc1	-	0	-	0	0	0
CC(O)[C@H]1CNC(=O)C(=O)N1CCc1cc(C(F)(F)F)cc(C(F)(F)F)c1 (stereo partly drawn)	0	0	0	0	0	0
O=C(CSc1nncs1)NCc1ccc(F)cc1	0	0	0	0	0	0
COc1cc(CN2CCN(c3cc(C)ccc3C)CC2)ccc1O	?	-	0	10µM	0	0
Cc1ccc(-c2oc3ccccc3c(=O)c2O)cc1	0	0	0	3.7µM	0	0
SMILES	HCV inh	Pf growth 96h	AMA1-RON2 inh	Pf growth 48h	SARS PLpro yeast	NS1 inh
COc1ccc(C[C@H]2CN3C(=NC[C@H]3Cc3ccccc3)N2CCNC(=O)CCC2CCCCC2)cc1	0	4.65µM	0	?	0	0
Cc1cccc(NC(=S)NC(=O)/C=C/c2ccco2)c1	0	0	0	0	0	0
CCC(=O)Nc1ccc(Cl)c(NC(=S)NC(=O)COc2ccccc2)c1	0	0	0	0	0	0
Cn1nc(-c2ccc(Cl)cc2)cc1NC(=O)CCCC(=O)O	0	0	0	0	0	0
COC(=O)c1cccnc1-n1c(=O)c2cccnc2n(Cc2ccc([N+](=O)[O-])cc2)c1=O	0	?	0	10µM	0	-
C[C@@H]1CC2C3CCC4=CC(=O)C=C[C@]4(C)[C@@]3(F)[C@@H](O)C[C@]2(C)[C@@]1(O)C(=O)COC(=O)c1cccc(S(=O)(=O)O)c1 (stereo partly drawn)	-	0	-	0	-	-
CCN(c1ccccc1)S(=O)(=O)c1ccc(C(=O)Nc2ncccc2O)cc1	0	5.86µM	0	?	0	0
Cc1cc(/C=N\NC(=O)CC(=O)NC2CCCCC2)c(C)n1-c1cccc(Cl)c1Cl	0	8.3µM	0	0	0	0
Cc1cc(C)nc(Nc2ccc(C(=O)O)cc2)n1	0	0	0	-	0	0
Cc1ccc(-n2nc3c(c2NC(=O)c2ccc(S(=O)(=O)N4CCOCC4)cc2)CSC3)c(C)c1	?	0	0	5.9µM	0	0
Cc1ccc2c(c1)C1CN(C)CCC1N2S(=O)(=O)c1ccc(C(C)C)cc1 (stereo not drawn)	?	7.4µM	0	4.7µM	0	-
Cc1ccc(C)c(NC(=S)N2CCC(NC(=O)c3ccccc3)CC2)c1	0	0	0	0	0	0
O=C(O)c1ccc(-c2nc3ccccc3s2)o1	0	0	0	0	0	0
CC[n+]1c(/C=C(\C)SC)sc2ccccc21	?	?	0	0.29µM	0	0
Cc1ccc(C)c(S(=O)(=O)/N=C2\C=C(NS(=O)(=O)c3ccccc3)C(=O)c3ccccc32)c1	0	?	0	?	0	0
Cc1cc(N/N=C/c2ccc(F)cc2)nc(-n2nc(C)cc2C)n1	2µM	1µM	0	0.33µM	0	0
Cc1onc(-c2c(Cl)cccc2Cl)c1C(=O)Nc1nc(C(C)(C)C)cs1	?	10.4µM	?	?	0	0
O=C(CN1CCN(S(=O)(=O)c2ccccc2)CC1)NC(=O)NCc1ccco1	0	0	0	0	0	0
CCN(CC)CCn1c(=N)n(CC(O)c2ccc(OC)c(OC)c2)c2ccccc21 (stereo not drawn)	0	0	0	9.3µM	0	0
CSCCC1NC2(C(=O)Nc3c(Cl)cccc32)[C@@H]2C(=O)N(C3CCCC3)C(=O)[C@H]12 (stereo partly drawn)	0	10.4µM	0	?	0	0
COCCN1C(=O)CCC1(C)C(=O)NC1CCCC1 (stereo not drawn)	-	-	0	-	-	-
CCN(CC)CCn1c(=N)n(CC(O)COc2cccc(C)c2)c2ccccc21 (stereo not drawn)	6.3µM	0	0	?	0	-
CC(=O)Nc1cccc(NC(=O)CCNC(=O)c2ccccc2)c1	3.2µM	0	0	0[0.00184 µM]	0	0
CC1Cc2ccccc2N1C(=O)CSc1nc2c(c(=O)n(C)c(=O)n2C)n1Cc1ccccc1 (stereo not drawn)	3.5µM	0	0	5.9µM	0	0
CCCc1nc2ccccc2n1CCOC	0	0	0	-	0	0
